Measured values from PMC5540273 (PLoS ONE, 2017).

Tests used:
Settings in all cases: concentration: 1 μM, replicates: in singlicate; n = 1
ERN1 = system: ERN1
FAK = system: T1, FAK
T1 construct: gene PTK2

FER = system: FER
FES = system: FES
FGFR1 = system: FGFR1
FGFR2 = system: FGFR2
FGFR3 = system: FGFR3
FGFR4 = system: FGFR4
FGR = system: FGR
FLT1 = system: FLT1
FLT3-autoinhibited = system: FLT3-autoinhibited
FLT3 = system: FLT3
FLT4 = system: FLT4
FRK = system: FRK
FYN = system: FYN
GAK = system: GAK
GCN2(Kin.Dom.2,S808G) = system: T2, GCN2(Kin.Dom.2,S808G)
T2 construct: gene EIF2AK4

GRK1 = system: GRK1
GRK2 = system: T3, GRK2
T3 construct: gene ADRBK1

GRK3 = system: T4, GRK3
T4 construct: gene ADRBK2
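Also: KINOMEscan kinase panel screen.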

Row | Structure (SMILES) | %Inh (ERN1) | %Inh (FAK) | %Inh (FER) | %Inh (FES) | %Inh (FGFR1) | %Inh (FGFR2) | %Inh (FGFR3) | %Inh (FGFR4) | %Inh (FGR) | %Inh (FLT1) | %Inh (FLT3-autoinhibited) | %Inh (FLT3) | %Inh (FLT4) | %Inh (FRK) | %Inh (FYN) | %Inh (GAK) | %Inh (GCN2(Kin.Dom.2,S808G)) | %Inh (GRK1) | %Inh (GRK2) | %Inh (GRK3)
1 | Cc1cccc(-c2nc(-c3ccc(S(C)(=O)=O)cc3)sc2-c2ccncc2)c1 | 0% | 4% | 14% | 37% | 26% | 1% | 0% | 0% | 45% | 0% | 2% | 14% | 8% | 0% | 0% | 5% | 0% | 0% | 0% | 3%
2 | CN(C1=C(c2ccccc2)C(=O)NC1=O)c1ccccc1 [SB-334860] | 20% | 0% | 19% | 0% | 0% | 0% | 24% | 18% | 17% | 0% | 3% | 0% | 20% | 2% | 39% | 7% | 0% | 9% | 8% | 7%
3 | COc1ccc(CNC(=O)NC2CCN(c3ccnc(Nc4ccc(OC)cc4)n3)C2)cc1 (stereo not drawn) [GSK1379727] | 0% | 0% | 8% | 1% | 0% | 7% | 18% | 0% | 26% | 5% | 0% | 7% | 0% | 0% | 38% | 0% | 11% | 0% | 0% | 48%
4 | O=C1Cc2cc(Nc3nc(NCc4cccc(S(=O)(=O)C(F)(F)F)c4)ncc3C(F)(F)F)ccc2N1 | 0% | 0% | 0% | 7% | 0% | 1% | 5% | 0% | 0% | 0% | 0% | 0% | 0% | 0% | 0% | 8% | 28% | 0% | 30% | 22%
5 | Cc1ccc(NC(=O)c2ccnc(N3CCN(C)CC3)c2)cc1-c1ccc(C(=O)NCC2CC2)cc1 [GW775604] | 0% | 0% | 24% | 0% | 0% | 0% | 0% | 0% | 8% | 0% | 0% | 0% | 0% | 0% | 0% | 0% | 0% | 0% | 0% | 33%
6 | CC(=O)Nc1ccc(COc2ccc(Nc3ccnc4cc(-c5ccccn5)ccc34)cc2)cc1.Cl [GW440148] | 17% | 1% | 0% | 13% | 0% | 0% | 14% | 0% | 36% | 99.2% | 38% | 98% | 99.9% | 0% | 47% | 8% | 0% | 0% | 0% | 17%
7 | CSc1ccc(-c2cc3ncnc(SCC(=O)O)c3s2)cc1 | 0% | 0% | 10% | 9% | 5% | 0% | 0% | 0% | 23% | 2% | 0% | 0% | 0% | 16% | 4% | 0% | 0% | 0% | 0% | 13%
8 | COc1ccc(COc2cc(-n3cnc4ccccc43)sc2C(N)=O)cc1 [GSK1024304] | 2% | 0% | 6% | 16% | 0% | 0% | 1% | 0% | 10% | 24% | 0% | 4% | 1% | 0% | 16% | 17% | 0% | 0% | 0% | 10%
9 | O=c1cc(N2CCOCC2)nc2n(Cc3cccc(Cl)c3Cl)c(C3CC3)nn12 [GSK2358994] | 0% | 0% | 3% | 15% | 0% | 1% | 0% | 0% | 9% | 6% | 0% | 10% | 10% | 0% | 6% | 11% | 0% | 0% | 0% | 0%
